Laboratory results as given in PubChem BioAssay (Tox21).
Inconclusive results are not listed. Where a call stands in place of a potency, no number is given. Where a structure was tested more than once in an assay, its records may differ in their call. Activity calls are given as the source filed them. Unless noted, the call rests on the fitted dose curve.

How the values were obtained:
[1] = Nuclear factor erythroid 2-related factor 2/antioxidant responsive element (Nrf2/ARE) small molecule agonists: qHTS cell viability counter screen in human keratinocytes (AID 1919968; active means well fitted curve in the direction sought with a large enough effect in the repeat runs; an effect the other way counts as inactive or inconclusive; further: nearly all actives have a fitted effect of over 55% in size; further: potency means the concentration at half of the fitted maximal effect)
Summary of the method: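 Stably transfected HaCaT (KeratinoSens), 1,500/well. Test agents in DMSO were applied for 23 h, 37 C/5% CO2. CellTiter-Fluor was incubated 1 h before the fluorescence read.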

[2] = Nuclear factor erythroid 2-related factor 2/antioxidant responsive element (Nrf2/ARE) small molecule agonists: luciferase reporter gene qHTS assay in human keratinocytes (AID 1919969); further: nearly all actives have a fitted effect of over 35% in size; further: potency means the concentration at half of the fitted maximal effect
[3] = target: Gonadotropin-releasing hormone receptor (Homo sapiens) (UniProt P30968); test: Human gonadotropin-releasing hormone receptor (GnRHR) small molecule agonists, calcium flux assay in GnRHR-HEK293 cells (AID 1920063); further: nearly all actives have a fitted effect of over 35% in size
Sequence of Gonadotropin-releasing hormone receptor (Homo sapiens) (P30968 whole entry, looked up): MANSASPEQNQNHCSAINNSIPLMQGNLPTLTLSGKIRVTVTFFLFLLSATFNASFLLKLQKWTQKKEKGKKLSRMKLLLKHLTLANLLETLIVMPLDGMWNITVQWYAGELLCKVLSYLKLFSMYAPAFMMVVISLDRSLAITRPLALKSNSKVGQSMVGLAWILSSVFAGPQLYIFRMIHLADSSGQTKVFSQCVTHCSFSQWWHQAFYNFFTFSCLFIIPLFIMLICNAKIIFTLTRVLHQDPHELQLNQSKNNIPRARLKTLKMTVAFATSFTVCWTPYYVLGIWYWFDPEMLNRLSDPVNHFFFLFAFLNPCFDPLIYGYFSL
Summary of the method: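 Stable human GnRHR HEK293 line. 18 h plating, then calcium dye for 1 h at 37 C. Agonist-mode compound addition from DMSO stocks; fluorescence monitored 3 min.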

[4] = target: KiSS-1 receptor (Homo sapiens) (UniProt Q969F8); test: Human kisspeptin (KISS1R) small molecule agonists, calcium flux assay in KISS1R-HEK293 cells (AID 1920064; active means well fitted curve in the direction sought with a large enough effect in the repeat runs; an effect the other way counts as inactive or inconclusive)
Sequence of KiSS-1 receptor (Homo sapiens) (Q969F8 whole entry, looked up): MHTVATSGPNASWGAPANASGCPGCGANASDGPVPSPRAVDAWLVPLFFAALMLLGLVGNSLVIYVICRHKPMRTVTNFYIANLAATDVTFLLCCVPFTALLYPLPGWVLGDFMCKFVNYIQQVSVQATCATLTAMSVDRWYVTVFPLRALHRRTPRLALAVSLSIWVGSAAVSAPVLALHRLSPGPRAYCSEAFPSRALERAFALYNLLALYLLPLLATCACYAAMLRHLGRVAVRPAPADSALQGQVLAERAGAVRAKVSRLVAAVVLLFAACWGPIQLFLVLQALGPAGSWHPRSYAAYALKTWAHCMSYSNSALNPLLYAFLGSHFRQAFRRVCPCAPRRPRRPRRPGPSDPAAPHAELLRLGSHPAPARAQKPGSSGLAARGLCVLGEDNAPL
Summary of the method: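 After overnight (18 h) culture at 37 C/5% CO2, human KISS1R-HEK293 cells received calcium dye for 1 h, then test compound; emission at 540 nm (excitation 480 nm) was tracked for 3 min.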

[5] = G protein-coupled receptor (GPCR) small molecule agonists, calcium flux assay: HEK293 wild type cell line counter screen (AID 1920065)
Summary of the method: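 Following 18 h incubation at 37 C/5% CO2, plates got calcium dye for 1 h; compounds, ATP or DMSO were then pinned in and fluorescence followed kinetically (480/540 nm).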

[6] = p53 small molecule agonists, cell-based qHTS assay with human liver microsomes (AID 1963577)
Summary of the method: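 p53RE-bla reporter cells were pre-incubated 5 h at 37 C, then treated with compounds plus human liver microsomes (0.5 mg/mL final) and NADPH (0.5 mg/mL final) for 16 h at 37 C. Beta-lactamase activity was read by LiveBLAzer fluorescence after 2 h at room temperature.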

[7] = p53 small molecule agonists, cell-based qHTS assay with rat liver microsomes (AID 1963578)
Summary of the method: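 p53RE-bla cells were exposed to compounds together with rat liver microsomes (0.5 mg/mL final) and NADPH (0.5 mg/mL final) for 16 h at 37 C, then read by LiveBLAzer beta-lactamase fluorescence after 2 h at room temperature.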

[8] = p53 small molecule agonists, cell-based qHTS assay with human liver microsomes: qHTS cell viability counter screen (AID 1963579); further: nearly all actives have a fitted effect of over 45% in size; further: potency means the concentration at half of the fitted maximal effect
Summary of the method: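 p53RE-bla cells (4,000/well) were pre-incubated 5 h at 37 C, then given compounds in DMSO plus human liver microsomes (0.5 mg/mL final) and NADPH (0.5 mg/mL final) for 16 h at 37 C. Viability was read by CellTiter-Glo luminescence.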

[9] = p53 small molecule agonists, cell-based qHTS assay with rat liver microsomes: qHTS cell viability counter screen (AID 1963580); further: nearly all actives have a fitted effect of over 45% in size
Summary of the method: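 After the beta-lactamase ratio was read, CellTiter-Glo was added to the same wells and luminescence measured at 30 min; cells had been treated 16 h at 37 C with compounds, rat liver microsomes and NADPH (0.5 mg/mL final each).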

[10] = p53 small molecule agonists, cell-based qHTS assay: qHTS cell viability counter screen (AID 1963581); further: nearly all actives have a fitted effect of over 45% in size
Summary of the method: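 qHTS counter screen: 16 h compound exposure at 37 C of p53RE-bla HCT-116 cells (4,000 per well, seeded 5 h prior), cell viability by ATP luminescence.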

[11] = p53 small molecule agonists, cell-based qHTS assay (AID 1963582; active means well fitted activation curve with a large enough effect in the signal ratio in the repeat runs, not every such curve was filed as active; the % refers to the signal ratio)
Summary of the method: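 Measured: fluorescence from cleaved LiveBLAzer substrate. System: p53RE-bla cells, 16 h compound treatment at 37 C, 2 h substrate step at room temperature.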

[12] = target: 5-hydroxytryptamine receptor 2A (Homo sapiens) (UniProt P28223); test: 5-hydroxytryptamine receptor 2A (HTR2A) small molecule antagonists, cell-based qHTS assay (AID 1963586); further: nearly all actives have a fitted effect of over 45% in size
Sequence of 5-hydroxytryptamine receptor 2A (Homo sapiens) (P28223 whole entry, looked up): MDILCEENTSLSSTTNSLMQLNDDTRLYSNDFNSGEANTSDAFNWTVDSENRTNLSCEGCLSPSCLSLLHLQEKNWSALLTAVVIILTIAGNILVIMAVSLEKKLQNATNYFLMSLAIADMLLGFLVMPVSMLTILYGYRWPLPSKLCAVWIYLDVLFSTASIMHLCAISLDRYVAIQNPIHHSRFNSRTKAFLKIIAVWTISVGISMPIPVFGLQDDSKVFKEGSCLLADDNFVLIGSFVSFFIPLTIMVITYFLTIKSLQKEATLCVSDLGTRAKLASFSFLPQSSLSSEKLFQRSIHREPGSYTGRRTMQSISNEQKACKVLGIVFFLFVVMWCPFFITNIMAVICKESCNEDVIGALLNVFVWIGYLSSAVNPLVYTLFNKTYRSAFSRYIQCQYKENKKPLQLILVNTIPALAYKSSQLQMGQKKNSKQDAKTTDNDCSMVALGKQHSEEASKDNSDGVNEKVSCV
Summary of the method: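 CHO cells stably expressing human HTR2A were plated for 18 h at 37 C, then loaded with calcium dye for 1 h. Compounds were preincubated 5 min at room temperature before DOI (4 nM solution) was added. Kinetic fluorescence was read for 3 min.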

[13] = target: 5-hydroxytryptamine receptor 2A (Homo sapiens) (UniProt P28223); test: 5-hydroxytryptamine receptor 2A (HTR2A) small molecule agonists, cell-based qHTS assay (AID 1963587); further: nearly all actives have a fitted effect of over 30% in size
Summary of the method: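 CHO cells stably expressing human HTR2A, plated 18 h, loaded with calcium dye 1 h at 37 C. Agonist mode: compounds added and intracellular calcium fluorescence recorded kinetically for 2 min at 1 sec intervals.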

[14] = target: Muscarinic acetylcholine receptor M1 (Homo sapiens) (UniProt P11229); test: Cholinergic receptor muscarinic 1 (CHRM1) small molecule antagonists, cell-based qHTS assay (AID 1963588); further: nearly all actives have a fitted effect of over 40% in size; further: potency means the concentration at half of the fitted maximal effect
Sequence of Muscarinic acetylcholine receptor M1 (Homo sapiens) (P11229 whole entry, looked up): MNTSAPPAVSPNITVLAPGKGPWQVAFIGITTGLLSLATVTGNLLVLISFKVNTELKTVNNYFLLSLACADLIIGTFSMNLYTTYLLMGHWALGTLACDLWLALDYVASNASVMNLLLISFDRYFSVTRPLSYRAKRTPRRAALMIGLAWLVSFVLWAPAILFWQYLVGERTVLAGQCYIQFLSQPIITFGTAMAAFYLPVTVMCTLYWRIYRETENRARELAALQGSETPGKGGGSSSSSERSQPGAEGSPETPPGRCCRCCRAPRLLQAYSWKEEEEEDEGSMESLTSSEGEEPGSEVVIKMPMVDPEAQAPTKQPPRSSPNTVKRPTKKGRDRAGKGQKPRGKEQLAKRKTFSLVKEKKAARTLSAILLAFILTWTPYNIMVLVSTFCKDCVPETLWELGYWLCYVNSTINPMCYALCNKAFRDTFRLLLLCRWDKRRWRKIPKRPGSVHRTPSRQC
Summary of the method: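 Compounds were tested at 15 concentrations in three independent runs. Dye-loaded CHRM1-CHO cells were exposed 5 min at room temperature before stimulation by acetylcholine added at 50nM. Intracellular calcium was read kinetically on FDSS for 3 min.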

[15] = target: Muscarinic acetylcholine receptor M1 (Homo sapiens) (UniProt P11229); test: Cholinergic receptor muscarinic 1 (CHRM1) small molecule agonists, cell-based qHTS assay (AID 1963589); further: nearly all actives have a fitted effect of over 35% in size
Summary of the method: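 Kinetic fluorescence (1 s intervals) of calcium-sensitive dye in human M1 CHO cells after compound addition; cells pre-incubated 18 h at 37 C/5% CO2 and dye-loaded 1 h.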

[16] = cAMP Responsive Elements (CRE) small molecule agonists, cell-based qHTS assay (AID 1963590)
Summary of the method: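 Test agents in DMSO were incubated 3 h at 37 C/5% CO2 with CRE-bla HEK 293T cells seeded 18 h earlier; LiveBLAzer B/G FRET substrate was added and read after 2 h at room temperature.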

[17] = cAMP Responsive Elements (CRE) small molecule antagonists, cell-based qHTS assay (AID 1963591; active means well fitted inhibition curve with a large enough effect in the signal ratio in the repeat runs, not every such curve was filed as active; the % refers to the signal ratio)
Summary of the method: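 Reporter line CRE-bla HEK 293T in dialyzed-FBS DMEM; cells preincubated 18 h, treated 3 h with compound plus NKH477 (0.25 uM final); LiveBLAzer FRET, 2 h RT.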

[18] = target: Beta-2 adrenergic receptor (Homo sapiens) (UniProt P07550); test: Adrenergic beta2 receptor (ADRB2) small molecule antagonists, cell-based qHTS assay (AID 1963592); further: series mostly up to about 92 µM; nearly all actives have a fitted effect of over 50% in size
Sequence of Beta-2 adrenergic receptor (Homo sapiens) (P07550 whole entry, looked up): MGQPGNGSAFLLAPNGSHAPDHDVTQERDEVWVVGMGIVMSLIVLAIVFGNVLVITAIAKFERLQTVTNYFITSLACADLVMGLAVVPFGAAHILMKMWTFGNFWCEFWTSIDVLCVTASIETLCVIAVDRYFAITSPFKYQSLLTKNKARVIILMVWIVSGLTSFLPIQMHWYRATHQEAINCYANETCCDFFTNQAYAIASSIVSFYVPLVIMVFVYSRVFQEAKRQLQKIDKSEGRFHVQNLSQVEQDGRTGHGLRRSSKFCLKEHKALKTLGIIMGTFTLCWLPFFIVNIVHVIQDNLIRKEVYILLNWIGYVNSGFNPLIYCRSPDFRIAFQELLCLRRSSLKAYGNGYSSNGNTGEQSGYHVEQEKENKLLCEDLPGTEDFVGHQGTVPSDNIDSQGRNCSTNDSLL
Summary of the method: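 Assay format: CHO-ADRB2 cells, 18-20hr seeding at 37C/5% CO2, then compound plus 1nM isoproterenol agonist mix for 0.5hr RT. Homogeneous time-resolved fluorescence cAMP detection after 1hr, expressed as 665/615 nm ratio.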

[19] = target: D(2) dopamine receptor (Homo sapiens) (UniProt P14416); test: Dopamine D2 receptor (DRD2) small molecule agonists, cell-based qHTS assay (AID 1963594); further: nearly all actives have a fitted effect of over 35% in size
Sequence of D(2) dopamine receptor (Homo sapiens) (P14416 whole entry, looked up): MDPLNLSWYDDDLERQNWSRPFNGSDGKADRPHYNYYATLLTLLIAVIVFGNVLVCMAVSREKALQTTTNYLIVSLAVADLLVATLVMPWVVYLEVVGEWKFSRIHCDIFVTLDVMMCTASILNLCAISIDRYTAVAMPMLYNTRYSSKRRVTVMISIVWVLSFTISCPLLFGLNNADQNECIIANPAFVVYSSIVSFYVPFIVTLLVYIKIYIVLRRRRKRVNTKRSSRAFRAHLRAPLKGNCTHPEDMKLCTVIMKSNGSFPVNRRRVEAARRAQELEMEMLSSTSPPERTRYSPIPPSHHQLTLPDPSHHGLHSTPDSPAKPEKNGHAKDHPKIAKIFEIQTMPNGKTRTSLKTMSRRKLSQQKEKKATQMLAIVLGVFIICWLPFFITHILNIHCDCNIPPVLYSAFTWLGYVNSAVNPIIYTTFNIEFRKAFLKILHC
Summary of the method: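 HEK293 cells stably expressing human DRD2, pre-treated with PDE inhibitor Ro20-1724 (0.1 mM final) and compound 10 min at room temperature, then stimulated with NKH477 (200nM […]) for 30 min. cAMP read by HTRF (665/620 nm).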

[20] = target: D(2) dopamine receptor (Homo sapiens) (UniProt P14416); test: Dopamine D2 receptor (DRD2) small molecule antagonists, cell-based qHTS assay (AID 1963595; active means well fitted inhibition curve with a large enough effect in the signal ratio in the repeat runs, with a control signal flat; the % refers to the signal ratio)
Summary of the method: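 HEK293 cells stably expressing DRD2, preincubated with 0.1 mM Ro20-1724 and compounds 10 min, were stimulated with 200 nM NKH477 plus 12 nM quinpirole for 30 min at room temperature; cAMP measured by HTRF (665/620 nm).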

| Structure (SMILES) | Potency [1] | Potency [2] | Potency [3] | Potency [4] | Potency [5] | Potency [6] | Potency [7] | Potency [8] | Potency [9] | Potency [10] | Potency [11] | Potency [12] | Potency [13] | Potency [14] | Potency [15] | Potency [16] | Potency [17] | Potency [18] | Potency [19] | Potency [20] |
| --- | --- | --- | --- | --- | --- | --- | --- | --- | --- | --- | --- | --- | --- | --- | --- | --- | --- | --- | --- | --- |
| CC(C)N(C(=O)SCC(Cl)=C(Cl)Cl)C(C)C | inactive | inactive | inactive | inactive | inactive | inactive | inactive | inactive | inactive | inactive | inactive | inactive | inactive | 23.4 µM (active) | inactive | inactive | inactive | inactive | inactive | inactive |
| COc1ccc(C=O)cc1 | inactive | inactive | inactive | inactive | inactive | inactive | inactive | inactive | inactive | inactive | inactive | inactive | inactive | inactive | inactive | inactive | inactive | inactive | inactive | inactive |
| CS(=O)(=O)NC(=O)c1cc(Oc2ccc(C(F)(F)F)cc2Cl)ccc1[N+](=O)[O-] | inactive | inactive | inactive | inactive | inactive | inactive | inactive | inactive | inactive | inactive | inactive | inactive | inactive | inactive | inactive | inactive | inactive | inactive |  | inactive |
| C=CCc1cc(OC)c2c(c1)OCO2 | inactive | inactive | inactive | inactive | inactive | inactive | inactive | inactive | inactive | inactive | inactive | inactive | inactive | inactive | inactive | inactive | inactive | inactive | inactive | inactive |
| COP(=O)(CCC(=O)NCO)OC | inactive | inactive | inactive | inactive | inactive | inactive | inactive | inactive | inactive | inactive | inactive | inactive | inactive | inactive | inactive | inactive | inactive | inactive | inactive | inactive |
| Nc1ccccc1C(=O)OCCc1ccccc1 | inactive | 488 nM (active) and inactive | inactive | inactive | inactive | inactive | inactive | inactive | inactive | inactive | inactive | inactive | inactive | inactive | inactive |  |  | inactive | inactive | inactive |
| COc1ccc(C(O)(c2cncnc2)C2CC2)cc1 (configuration not stated) | inactive | inactive | inactive | inactive | inactive | inactive | inactive | inactive | inactive | inactive | inactive | inactive | inactive | inactive | inactive | inactive | inactive |  | inactive | inactive |
| CC(C)C(=O)OCC(C)(C)C(OC(=O)C(C)C)C(C)C (configuration not stated) | inactive | inactive | inactive | inactive | inactive | inactive | inactive | inactive | inactive | inactive | inactive | inactive | inactive | inactive | inactive |  | inactive | inactive | inactive | inactive |
| NNC(=O)c1ccccc1 | inactive | 56 µM (active) | inactive | inactive | inactive | inactive | inactive | 41.9 µM (active) | inactive | inactive | inactive | inactive | inactive | inactive | inactive | inactive |  | inactive | inactive | inactive |
| O=NN1CCCC1 | 14.3 µM (active) and inactive | inactive | inactive | inactive | inactive | inactive | inactive | inactive | inactive | inactive | inactive | inactive | inactive | inactive | inactive | inactive |  | inactive |  | inactive |
| CC(C)OC(=O)Nc1cccc(Cl)c1 | inactive | inactive | inactive | inactive | inactive | inactive | inactive | inactive | inactive | inactive | inactive | inactive | inactive | inactive | inactive | inactive |  | inactive | inactive | inactive |
| Nc1cc(Cl)cc(C(=O)O)c1Cl | inactive | inactive | inactive | inactive | inactive | inactive | inactive | inactive | inactive | inactive | inactive | inactive | inactive | inactive | inactive | inactive | inactive |  | inactive | inactive |
| CC1OC(C)OC(C)O1 (configuration not stated) | inactive | inactive | inactive | inactive | inactive | inactive | inactive | inactive | inactive | inactive | inactive | inactive | inactive | inactive | inactive | inactive | inactive |  | inactive | inactive |
| CC1(C)[C@H](C(=O)O[C@H](C#N)c2cccc(Oc3ccccc3)c2)[C@@H]1C=C(Br)Br | inactive | inactive | inactive | inactive | inactive | inactive | inactive | inactive | inactive | inactive | inactive | inactive | inactive | inactive | inactive | inactive | inactive |  | inactive | inactive |
| OCCCl | inactive | inactive | inactive | inactive | inactive | inactive | inactive | inactive | inactive | inactive | inactive | inactive | inactive | inactive | inactive | inactive | inactive | inactive |  | inactive |
